Experimental data reported in the supplement of paper PMC3545927.
Some of the results follow. The hit rate among all sequences tested is not known here.

Target: furin, P09958
Assay: furin cleavage Z-score vs untreated control; higher = more cleavage, active = 3.5 or more, inactive = 1 or less, 8 variable residues between constant flanks
Method in brief: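 In 50 mM HEPES pH 7.5 with CaCl2 and NaCl, purified furin was incubated with bead-anchored 8-mer peptide–cDNA fusions at 1:10 enzyme:substrate in 0.01 ml. Incubation times were 7.5, 15 and 30 min. DNA set free by cleavage was adapter-tagged by PCR and sequenced, with read counts taken as abundance. Log counts relative to furin-free reactions, after lowess adjustment and median absolute deviation scaling, form the cleavage Z-score.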

Chain of furin, P09958 (P09958 whole entry): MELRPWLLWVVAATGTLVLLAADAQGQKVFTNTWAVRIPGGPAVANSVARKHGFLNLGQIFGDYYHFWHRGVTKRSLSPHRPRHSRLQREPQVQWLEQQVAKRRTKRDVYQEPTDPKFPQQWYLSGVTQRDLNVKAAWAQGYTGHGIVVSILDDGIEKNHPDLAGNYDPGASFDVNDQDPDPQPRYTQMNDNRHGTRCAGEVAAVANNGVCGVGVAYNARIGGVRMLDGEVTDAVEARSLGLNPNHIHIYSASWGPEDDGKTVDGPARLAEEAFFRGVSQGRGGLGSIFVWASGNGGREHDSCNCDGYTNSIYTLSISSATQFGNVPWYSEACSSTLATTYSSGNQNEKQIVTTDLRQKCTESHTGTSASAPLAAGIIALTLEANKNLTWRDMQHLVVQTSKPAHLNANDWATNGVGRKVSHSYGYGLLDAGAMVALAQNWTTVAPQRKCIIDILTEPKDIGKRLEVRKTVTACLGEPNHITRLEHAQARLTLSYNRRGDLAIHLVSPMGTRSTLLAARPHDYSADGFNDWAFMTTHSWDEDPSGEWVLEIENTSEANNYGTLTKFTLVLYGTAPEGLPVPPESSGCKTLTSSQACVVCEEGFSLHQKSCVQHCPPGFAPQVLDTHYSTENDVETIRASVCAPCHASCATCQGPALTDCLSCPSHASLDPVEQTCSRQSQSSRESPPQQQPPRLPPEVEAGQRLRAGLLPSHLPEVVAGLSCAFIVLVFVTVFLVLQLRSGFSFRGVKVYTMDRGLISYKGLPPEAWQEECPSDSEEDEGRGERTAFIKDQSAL

B1: HC23 (peptide)
chain: CAMEECVQHLAGNASASA
furin cleavage Z-score (7.5 min): 0.873 (inactive) | furin cleavage Z-score (15 min): 1.67 | furin cleavage Z-score (30 min): 1.34

B2: HC460 (peptide)
chain: CASGPWITPRAGNASASA
furin cleavage Z-score (7.5 min): -0.377 (inactive) | furin cleavage Z-score (15 min): 1.52 | furin cleavage Z-score (30 min): -0.355 (inactive)

B3: FS-1216 (peptide)
chain: CAITNRPPRSAGNASASA
furin cleavage Z-score (7.5 min): 2.7 | furin cleavage Z-score (15 min): 5.07 (active) | furin cleavage Z-score (30 min): 2.23

B4: FS-223 (peptide)
chain: CADGGRVSRSAGNASASA
furin cleavage Z-score (7.5 min): 3.4 | furin cleavage Z-score (15 min): 4.59 (active) | furin cleavage Z-score (30 min): 5.66 (active)

B5: FS-1217 (peptide)
chain: CAITSRIIRSAGNASASA
furin cleavage Z-score (7.5 min): 9.87 (active) | furin cleavage Z-score (15 min): 8.44 (active) | furin cleavage Z-score (30 min): 6.88 (active)

B6: HC1897 (peptide)
chain: CATTPCSSSWAGNASASA
furin cleavage Z-score (7.5 min): -0.808 (inactive) | furin cleavage Z-score (15 min): 1.71 | furin cleavage Z-score (30 min): -0.0324 (inactive)

B7: HC1963 (peptide)
chain: CAEATTPCSGAGNASASA
furin cleavage Z-score (7.5 min): -1.21 (inactive) | furin cleavage Z-score (15 min): -0.00595 (inactive) | furin cleavage Z-score (30 min): 0.567 (inactive)

B8: HC1793 (peptide)
chain: CAREMEECSQAGNASASA
furin cleavage Z-score (7.5 min): 0.916 (inactive) | furin cleavage Z-score (15 min): -0.677 (inactive) | furin cleavage Z-score (30 min): 1.51

B9: HC1569 (peptide)
chain: CAWETARHTPAGNASASA
furin cleavage Z-score (7.5 min): 0.673 (inactive) | furin cleavage Z-score (15 min): 0.503 (inactive) | furin cleavage Z-score (30 min): -0.633 (inactive)

B10: HC707 (peptide)
chain: CAPKGPVIQMAGNASASA
furin cleavage Z-score (7.5 min): -0.0909 (inactive) | furin cleavage Z-score (15 min): 0.949 (inactive) | furin cleavage Z-score (30 min): 0.762 (inactive)

B11: HC2041 (peptide)
chain: CAVVNCSMSYAGNASASA
furin cleavage Z-score (7.5 min): 0.601 (inactive) | furin cleavage Z-score (15 min): 1.6 | furin cleavage Z-score (30 min): -0.0752 (inactive)

B12: FS-878 (peptide)
chain: CATARRHGRDAGNASASA
furin cleavage Z-score (7.5 min): 6.42 (active) | furin cleavage Z-score (15 min): 7.12 (active) | furin cleavage Z-score (30 min): 6.27 (active)

B13: FS-397 (peptide)
chain: CAAPGRDGRDAGNASASA
furin cleavage Z-score (7.5 min): -0.000356 (inactive) | furin cleavage Z-score (15 min): -1.26 (inactive) | furin cleavage Z-score (30 min): -0.555 (inactive)

B14: FS-382 (peptide)
chain: CATAARRLRDAGNASASA
furin cleavage Z-score (7.5 min): 1.54 | furin cleavage Z-score (15 min): 3.67 (active) | furin cleavage Z-score (30 min): 3.74 (active)

B15: HC905 (peptide)
chain: CAGRTGRGKPAGNASASA
furin cleavage Z-score (7.5 min): -1.05 (inactive) | furin cleavage Z-score (15 min): -0.843 (inactive) | furin cleavage Z-score (30 min): -1.55 (inactive)

B16: FS-1449 (peptide)
chain: CADSSRIKRRAGNASASA
furin cleavage Z-score (7.5 min): 8.08 (active) | furin cleavage Z-score (15 min): 10.6 (active) | furin cleavage Z-score (30 min): 8.94 (active)

B17: FS-756 (peptide)
chain: CADISRIKRGAGNASASA
furin cleavage Z-score (7.5 min): 2.64 | furin cleavage Z-score (15 min): 4.17 (active) | furin cleavage Z-score (30 min): 2.27

B18: FS-2266 (peptide)
chain: CARKKRIKRRAGNASASA
furin cleavage Z-score (7.5 min): 13.1 (active) | furin cleavage Z-score (15 min): 14.5 (active) | furin cleavage Z-score (30 min): 11.5 (active)

B19: FS-2214 (peptide)
chain: CARKKRLENRAGNASASA
furin cleavage Z-score (7.5 min): 1.32 | furin cleavage Z-score (15 min): 0.582 (inactive) | furin cleavage Z-score (30 min): 0.84 (inactive)

B20: FS-536 (peptide)
chain: CAHKSRKERRAGNASASA
furin cleavage Z-score (7.5 min): 1.88 | furin cleavage Z-score (15 min): 4.97 (active) | furin cleavage Z-score (30 min): 3.69 (active)

B21: HC1988 (peptide)
chain: CAWVCCSMSYAGNASASA
furin cleavage Z-score (7.5 min): 0.172 (inactive) | furin cleavage Z-score (15 min): 0.44 (inactive) | furin cleavage Z-score (30 min): 1.05

B22: FS-3018 (peptide)
chain: CARPLRGVSGAGNASASA
furin cleavage Z-score (7.5 min): -0.934 (inactive) | furin cleavage Z-score (15 min): -0.697 (inactive) | furin cleavage Z-score (30 min): -0.66 (inactive)

B23: HC533 (peptide)
chain: CAEAALENLVAGNASASA
furin cleavage Z-score (7.5 min): -0.446 (inactive) | furin cleavage Z-score (15 min): -0.46 (inactive) | furin cleavage Z-score (30 min): -1.1 (inactive)

B24: FS-2276 (peptide)
chain: CARLKRHPEEAGNASASA
furin cleavage Z-score (7.5 min): 1.2 | furin cleavage Z-score (15 min): 3.98 (active) | furin cleavage Z-score (30 min): 3.45

B25: FS-2221 (peptide)
chain: CARLKRVVPDAGNASASA
furin cleavage Z-score (7.5 min): 3.21 | furin cleavage Z-score (15 min): 5.12 (active) | furin cleavage Z-score (30 min): 6 (active)

B26: FS-2704 (peptide)
chain: CARLKRAVSEAGNASASA
furin cleavage Z-score (7.5 min): 8.88 (active) | furin cleavage Z-score (15 min): 10.6 (active) | furin cleavage Z-score (30 min): 7.25 (active)

B27: FS-1740 (peptide)
chain: CARLKKIKDDAGNASASA
furin cleavage Z-score (7.5 min): -0.946 (inactive) | furin cleavage Z-score (15 min): -0.774 (inactive) | furin cleavage Z-score (30 min): -1.39 (inactive)

B28: FS-1963 (peptide)
chain: CARLKRTNGNAGNASASA
furin cleavage Z-score (7.5 min): 0.424 (inactive) | furin cleavage Z-score (15 min): 2.26 | furin cleavage Z-score (30 min): 1.1

B29: FS-2709 (peptide)
chain: CARLKRRQEEAGNASASA
furin cleavage Z-score (7.5 min): -0.805 (inactive) | furin cleavage Z-score (15 min): 0.691 (inactive) | furin cleavage Z-score (30 min): 1.04

B30: FS-2570 (peptide)
chain: CARLKRIVFDAGNASASA
furin cleavage Z-score (7.5 min): 0.11 (inactive) | furin cleavage Z-score (15 min): 0.63 (inactive) | furin cleavage Z-score (30 min): 1.98

B31: FS-2989 (peptide)
chain: CARLKRAVWIAGNASASA
furin cleavage Z-score (7.5 min): 5.97 (active) | furin cleavage Z-score (15 min): 7.83 (active) | furin cleavage Z-score (30 min): 8.13 (active)

B32: FS-2042 (peptide)
chain: CARLDRHVFIAGNASASA
furin cleavage Z-score (7.5 min): -0.675 (inactive) | furin cleavage Z-score (15 min): -1.39 (inactive) | furin cleavage Z-score (30 min): -0.0693 (inactive)
